Six compounds from PubChem BioAssay can be followed below.

Molecules are shown by their SMILES. Calls of active or inactive are those of the source.

Assay [1] deals with Plasmodium falciparum Sir2 (PF13_0152, Sir2A). The assay can be described thus: Plasmodium falciparum Sir2A binding compounds – biochemical, small-molecule microarray, 635 nm fluorescence, primary screen (AID 1098).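 Note: score merges spot fluorescence intensity with its signal-to-noise ratio.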 The following applies: fluorescence 635 nm, higher = more signal.
The nature of assay [2]: probe aDKK1 binding to arrayed compounds – biochemical, biotinylated probe, 635/667 nm fluorescence, primary screen (AID 1099).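 Note: score merges 667nm spot fluorescence with signal to noise across triplicate slides.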 As to conditions: small-molecule microarray, higher = more signal.
Assay [3] in a line: probe aCHRDL2 binding to arrayed compounds – biochemical, biotinylated probe, 635/667 nm fluorescence, primary screen (AID 1100). As to conditions: small-molecule microarray, higher = more signal.
Assay [4] can be described thus: change in splice reporter luminescence, either direction, cell-based, HEK293, spliceosome inhibition project, primary screen (AID 1101).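 Note: HEK293 cells carrying a splicing-competent luciferase reporter gene; test concentration not given here.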 The following applies: HEK293 splicing luciferase reporter, 24 h, higher = more signal, called active from +8 up or from −8 down.
Assay [5] deals with Fibroblast growth factor 10 (Homo sapiens) (UniProt O15520). The assay can be described thus: compounds binding fibroblast growth factor 10 – biochemical, small-molecule microarray, 635 nm fluorescence, primary screen (AID 1102). The following applies: FGF10 binding, fluorescence 635 nm, higher = more signal.
In assay [6] the test system is glycogen synthase kinase-3 (GSK3A per assay name; protocol says GSK3B). The assay can be described thus: compounds binding glycogen synthase kinase-3 – biochemical, small-molecule microarray, 635 nm fluorescence, GSK3A, primary screen (AID 1103). Note: the record names both GSK3A and GSK3B. The following applies: fluorescence 635 nm, higher = more signal.
The target of assay [7] is Epidermal growth factor receptor (Homo sapiens) (UniProt P00533). Nature of the assay: compounds binding epidermal growth factor receptor – biochemical, small-molecule microarray, 635 nm fluorescence, primary screen (AID 1104).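 Note: score merges 667 nm emission intensity with spot signal to noise over triplicate slides.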 The following applies: EGFR binding, higher = more signal.
In assay [8] the target is Follistatin-related protein 3 (Homo sapiens) (UniProt O95633). Nature of the assay: compounds binding follistatin-related protein 3 – biochemical, small-molecule microarray, 635 nm fluorescence, primary screen (AID 1105).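 Note: score merges emission near 667 nm and signal to noise per printed spot across three slides.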 The following applies: FSTL3 binding, higher = more signal.
In assay [9] the target is Dickkopf-related protein 1 (Homo sapiens) (UniProt O94907). Nature of the assay: small molecules binding DKK1 protein – biochemical, small-molecule microarray, 635 nm fluorescence scan, primary screen (AID 1106).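 Note: score merges emission near 667 nm with signal to noise over three replicate slides.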 The following applies: higher = more signal.
Assay [10] concerns Inhibin beta A chain (activin A). Nature of the assay: small molecules binding activin A – biochemical, small-molecule microarray, 635 nm fluorescence scan, primary screen (AID 1107).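 Note: mouse activin A protein probed at 4.33 µg/mL on printed slides; score merges bound-protein fluorescence near 667 nm with spot signal-to-noise.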 As to conditions: INHBA, higher = more signal.
Assay [11] deals with Human papillomavirus type 1a protein E7 (residues 44-93). The assay can be described thus: small molecules binding HPV E7 44-93 – biochemical, small-molecule microarray, residues 44-93, 635 nm fluorescence, primary screen (AID 1108).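 Note: E7 fragment applied at 1 µg/mL in TBST for 1 h at 4 C; score combines spot fluorescence with its signal to noise ratio.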 As to conditions: fluorescence 635 nm, higher = more signal.
Assay [12] can be described thus: hepatitis C replication reporter changes, two-sided – Huh7 cells, luciferase reporter, HCV replication inhibitor project, primary screen (AID 1109).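 Note: huh7 hepatoma cells harbouring a luciferase neomycin HCV replicon reporter; luciferase luminescence as measure of HCV replicon replication; test concentration not given here.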 As to conditions: Huh7 HCV replicon luciferase reporter, 48 h; higher = more signal. (Reporter assays use an easily measured gene product as a stand-in for the process of interest.)
Assay [13] deals with Left-right determination factor 2 (Homo sapiens) (UniProt O00292). Nature of the assay: small molecules binding LEFTY2 protein – biochemical, small-molecule microarray, 635 nm fluorescence scan, primary screen (AID 1110). The following applies: higher = more signal.
The target in assay [14] is Calmodulin-1 (Homo sapiens) (UniProt P0DP23). The assay can be described thus: small molecules binding calmodulin-1 with EGTA – biochemical, small-molecule microarray, Cy5-labelled CALM1, profiling panel (AID 1111).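 Note: labelled calmodulin applied in Tris saline Tween buffer holding calcium plus EGTA and DTT.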 The following applies: Cy5-CALM1 binding fluorescence, higher = more signal.
For assay [15] the target is unchanged. The assay can be described thus: small molecules binding Ca-loaded calmodulin-1 – biochemical, small-molecule microarray, Cy5-labelled CALM1, plus calcium, artefact control for SMM control-protein annotation, profiling panel (AID 1112).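 Note: score merges spot fluorescence with signal to noise from triplicate slides.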 The following applies: Cy5-CALM1 binding fluorescence, higher = more signal.
Assay [16] can be described thus: probe aWnt5a binding to arrayed compounds – biochemical, biotinylated probe, 635/667 nm fluorescence, primary screen (AID 1113).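 Note: score merges 667 nm fluorescence intensity with signal-to-noise per printed feature.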 As to conditions: small-molecule microarray, higher = more signal.
Assay [17] is described as follows: probe aShh binding to arrayed compounds – biochemical, biotinylated probe, 635/667 nm fluorescence, primary screen (AID 1114).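 Note: probe is biotin-labelled aShh protein from a stem cell growth factor screen; measures binding of labelled protein to compounds printed on the slide; score merges feature fluorescence at 667 nm with signal-to-noise.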 As to conditions: small-molecule microarray, higher = more signal.
The nature of assay [18]: probe aNog binding to arrayed compounds – biochemical, biotinylated probe, 635/667 nm fluorescence, primary screen (AID 1115).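 Note: probe is biotinylated aNog protein used at 0.15 µg/mL for 1 h at 4 C; z-score combines 667 nm fluorescence of each spot with its signal to noise.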 As to conditions: small-molecule microarray, higher = more signal.
In assay [19] the target is Torsin-1A-interacting protein 1 (Homo sapiens) (UniProt Q5JTV8). Nature of the assay: compound microarray binding of lysate hLAP1 – cell lysate, small-molecule microarray, COS7 lysate, 635/667 nm fluorescence, primary screen (AID 1116). As to conditions: 635 nm fluorescence, higher = more signal.
Assay [20] addresses Alpha-bungarotoxin (Bungarus multicinctus) (UniProt P60615). Nature of the assay: compounds binding labelled alpha-BTX control protein – biochemical, small-molecule microarray, Alexa647 label, 635/667 nm fluorescence, artefact control for SMM control protein annotation, profiling panel (AID 1117). As to conditions: alpha-BTX-A647 binding fluorescence, higher = more signal.

Sequence of Fibroblast growth factor 10 (Homo sapiens) (O15520 whole entry, looked up): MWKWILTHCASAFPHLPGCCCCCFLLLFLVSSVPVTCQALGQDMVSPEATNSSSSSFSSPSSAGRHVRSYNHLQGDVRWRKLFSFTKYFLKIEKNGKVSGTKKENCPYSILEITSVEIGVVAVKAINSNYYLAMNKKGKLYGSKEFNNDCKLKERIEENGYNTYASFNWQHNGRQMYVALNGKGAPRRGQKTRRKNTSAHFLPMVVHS
Sequence of Follistatin-related protein 3 (Homo sapiens) (O95633 whole entry, looked up): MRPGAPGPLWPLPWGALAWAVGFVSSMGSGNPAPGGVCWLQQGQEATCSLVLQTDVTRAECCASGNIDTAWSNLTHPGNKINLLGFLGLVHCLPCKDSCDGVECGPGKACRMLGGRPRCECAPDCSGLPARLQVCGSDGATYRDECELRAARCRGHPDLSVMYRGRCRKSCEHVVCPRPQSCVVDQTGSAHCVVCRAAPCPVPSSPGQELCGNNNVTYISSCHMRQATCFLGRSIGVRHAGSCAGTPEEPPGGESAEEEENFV
Sequence of Left-right determination factor 2 (Homo sapiens) (O00292 whole entry, looked up): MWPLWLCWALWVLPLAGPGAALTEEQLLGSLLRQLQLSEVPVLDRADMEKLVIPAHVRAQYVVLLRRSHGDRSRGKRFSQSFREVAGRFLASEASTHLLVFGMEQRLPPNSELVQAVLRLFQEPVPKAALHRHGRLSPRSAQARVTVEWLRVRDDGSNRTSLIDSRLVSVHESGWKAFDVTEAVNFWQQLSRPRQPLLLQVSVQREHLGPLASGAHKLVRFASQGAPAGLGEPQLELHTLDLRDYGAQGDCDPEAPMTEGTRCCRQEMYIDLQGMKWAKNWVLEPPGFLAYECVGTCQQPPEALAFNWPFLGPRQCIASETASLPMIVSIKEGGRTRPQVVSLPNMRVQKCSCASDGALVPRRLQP
Sequence of Alpha-bungarotoxin (Bungarus multicinctus) (P60615 whole entry, looked up): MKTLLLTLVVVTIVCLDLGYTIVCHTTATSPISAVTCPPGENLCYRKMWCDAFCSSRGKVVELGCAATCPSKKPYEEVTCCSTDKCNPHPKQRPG
Sequence of Torsin-1A-interacting protein 1 (Homo sapiens) (Q5JTV8 whole entry, looked up): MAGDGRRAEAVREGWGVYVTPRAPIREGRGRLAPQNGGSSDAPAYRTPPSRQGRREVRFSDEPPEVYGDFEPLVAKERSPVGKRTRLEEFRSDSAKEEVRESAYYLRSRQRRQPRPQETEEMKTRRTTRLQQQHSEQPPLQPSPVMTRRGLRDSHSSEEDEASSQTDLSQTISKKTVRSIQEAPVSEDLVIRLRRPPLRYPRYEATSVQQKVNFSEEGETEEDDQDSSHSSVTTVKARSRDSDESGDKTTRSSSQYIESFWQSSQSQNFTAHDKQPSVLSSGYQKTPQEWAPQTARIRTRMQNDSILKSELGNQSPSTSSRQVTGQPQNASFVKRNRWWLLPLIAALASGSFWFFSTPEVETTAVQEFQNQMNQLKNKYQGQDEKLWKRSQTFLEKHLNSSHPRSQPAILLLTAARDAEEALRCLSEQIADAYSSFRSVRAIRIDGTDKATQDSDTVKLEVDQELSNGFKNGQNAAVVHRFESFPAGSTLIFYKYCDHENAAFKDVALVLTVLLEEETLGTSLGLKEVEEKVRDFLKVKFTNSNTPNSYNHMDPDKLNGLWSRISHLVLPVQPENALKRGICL
Sequence of Dickkopf-related protein 1 (Homo sapiens) (O94907 whole entry, looked up): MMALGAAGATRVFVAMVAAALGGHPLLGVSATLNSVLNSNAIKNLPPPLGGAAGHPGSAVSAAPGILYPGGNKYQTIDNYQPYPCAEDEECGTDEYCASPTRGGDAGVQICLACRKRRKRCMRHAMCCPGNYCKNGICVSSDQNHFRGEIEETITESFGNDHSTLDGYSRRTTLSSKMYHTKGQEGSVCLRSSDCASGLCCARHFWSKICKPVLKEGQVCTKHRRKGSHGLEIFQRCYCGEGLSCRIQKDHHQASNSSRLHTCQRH
Sequence of Epidermal growth factor receptor (Homo sapiens) (P00533 whole entry, looked up): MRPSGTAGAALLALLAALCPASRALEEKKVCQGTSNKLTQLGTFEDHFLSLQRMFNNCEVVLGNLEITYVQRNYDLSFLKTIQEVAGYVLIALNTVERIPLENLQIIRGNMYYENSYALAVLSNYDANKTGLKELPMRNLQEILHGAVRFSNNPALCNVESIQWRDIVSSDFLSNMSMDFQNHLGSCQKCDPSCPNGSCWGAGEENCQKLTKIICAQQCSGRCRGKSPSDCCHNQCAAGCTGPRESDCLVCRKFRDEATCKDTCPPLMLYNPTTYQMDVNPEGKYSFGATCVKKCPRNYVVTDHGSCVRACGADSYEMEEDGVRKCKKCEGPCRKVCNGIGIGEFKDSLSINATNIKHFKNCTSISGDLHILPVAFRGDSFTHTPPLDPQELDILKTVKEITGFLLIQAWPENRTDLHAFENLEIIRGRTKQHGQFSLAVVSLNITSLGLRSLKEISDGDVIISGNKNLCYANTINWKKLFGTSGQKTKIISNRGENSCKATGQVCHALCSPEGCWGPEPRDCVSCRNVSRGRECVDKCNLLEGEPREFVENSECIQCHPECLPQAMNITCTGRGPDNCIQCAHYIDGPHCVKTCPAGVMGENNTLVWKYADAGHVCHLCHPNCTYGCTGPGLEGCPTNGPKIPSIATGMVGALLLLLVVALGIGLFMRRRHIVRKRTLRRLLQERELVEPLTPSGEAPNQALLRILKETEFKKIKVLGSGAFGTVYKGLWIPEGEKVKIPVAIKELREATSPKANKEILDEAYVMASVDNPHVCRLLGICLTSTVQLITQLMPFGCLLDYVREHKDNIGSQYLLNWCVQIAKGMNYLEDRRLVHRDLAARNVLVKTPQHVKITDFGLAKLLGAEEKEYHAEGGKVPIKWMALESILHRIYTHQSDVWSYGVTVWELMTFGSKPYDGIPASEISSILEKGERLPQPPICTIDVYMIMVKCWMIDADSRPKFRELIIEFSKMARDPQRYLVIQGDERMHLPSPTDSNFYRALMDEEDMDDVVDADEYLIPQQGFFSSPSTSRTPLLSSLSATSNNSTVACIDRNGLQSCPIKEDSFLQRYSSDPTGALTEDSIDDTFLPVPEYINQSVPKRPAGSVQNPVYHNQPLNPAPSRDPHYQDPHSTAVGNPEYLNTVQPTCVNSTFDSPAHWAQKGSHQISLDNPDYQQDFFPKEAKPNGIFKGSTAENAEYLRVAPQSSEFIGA

Turning to `O=C1c2ccccc2C(=O)c2cc([C@H]3Oc4ccccc4S(=O)(=O)N4CCC[C@@H]34)ccc21`, the composite z-score in assay [1] was -1.12; in [2] it was -0.108; in [3], 0.461; in [5], -0.439; in [6], -0.896; in assay [7] it was -0.727. Also, the composite z-score in [8] was -1.02; in [9] it was 0.11; in assay [10] it was 1.09; in assay [11], -1.1; in assay [13], -0.148; in [14], -0.94. The composite z-score was 0.812 in assay [15]; -0.16 in assay [16]; -0.214 in [17]; 0.0431 in assay [18]; -0.749 in assay [19]; -0.744 in assay [20]. Further, the values for the z-score in assay [4] and in [12] were -0.833 (inactive) and -2, respectively.
Turning to `CCOC(=O)C[C@H]1[C@H](OC(=O)c2ccc(-c3ccccc3)cc2)[C@@H](NC(=O)C2CCCCC2)c2cc(OCCCO)ccc2N1C(=O)c1ccc2ccccc2n1`, the composite z-score stood at 0.13 in assay [1]; 0.414 in assay [2]; 0.111 in assay [3]; 0.651 in [5]; 0.708 in assay [6]; 0.0502 in [7]. Also, the composite z-score in assay [8] was 0.392; in assay [9], 1.12; in assay [10], -0.167; in assay [11], 1.19; in assay [13], 0.197; in assay [14], 1.24. Moreover, the composite z-score was 0.854 in assay [15]; 0.0102 in assay [16]; -0.0133 in assay [17]; 0.037 in assay [18]; 0.729 in assay [19]; 0.608 in assay [20]. Moreover, the z-score in assay [4] was -1.65 (inactive); in assay [12], -0.241.
On to `C=CCNC(=O)[C@@H]1[C@H]2C(=O)O[C@H](c3ccccc3)[C@H](c3ccccc3)N2[C@H](c2ccc(O)cc2)[C@@]12C(=O)Nc1ccccc12`, for which the composite z-score in assay [1] is 0.442; in assay [2], -0.0741; in [3] it was 0.363; in assay [5], 0.237; in assay [6], -0.608; in [7] it was -1.14. Besides, the composite z-score in [8] is 0.133; in [9], 0.131; in assay [10], -0.287; in assay [11], 0.197; in assay [13], -1.01; in assay [14], 0.439. Moreover, the composite z-score in assay [15] is 0.259; in assay [16] it was -0.0758; in assay [17], 0.0756; in assay [18] it was 0.955; in assay [19], -0.0205; in assay [20], 1.33. Further, the figures for the z-score in [4] and in assay [12] were 0.633 (inactive) and -0.603, respectively.
For the compound `C=C[C@H](OC)[C@@H](OC(=O)Nc1ccc(OC)cc1)c1ccc(OC)c(O)c1`, the composite z-score in assay [1] is 0.29; in assay [2], -0.387; in assay [3], 0.703; in assay [5], -0.971; in assay [6] it was -0.761; in assay [7], -1.91. In addition, the composite z-score was -1.18 in assay [8]; -1.61 in assay [9]; -0.385 in [10]; -1.51 in assay [11]; -1.63 in assay [13]; -1.07 in assay [14]. The composite z-score in [15] is -0.137; in assay [16], -0.202; in assay [17], 0.0062; in assay [18], -0.358; in assay [19] it was -0.557; in assay [20] it was -2.08. Besides, the z-score is -1.48 (inactive) in assay [4] and 0.369 in assay [12].
With `C=CCNC(=O)[C@@H]1[C@H]2C(=O)O[C@H](c3ccccc3)[C@H](c3ccccc3)N2[C@H](c2ccc(O)cc2)[C@@]12C(=O)Nc1ccc(C#Cc3ccc(OC)cc3)cc12`, the composite z-score in assay [1] turned out to be 0.775; in assay [2], 0.74; in assay [3], 0.273; in assay [5], 0.564; in assay [6], 1.26; in assay [7], 0.312. The composite z-score in assay [8] turned out to be 0.961; in [9], 0.389; in [10] it was 0.311; in assay [11], 0.927; in assay [13], 0.239; in assay [14], 1.61. In addition, the composite z-score was 0.941 in [15]; -0.0236 in [16]; 1.03 in assay [17]; -0.274 in [18]; 1.02 in assay [19]; 2.75 in [20]. The results for the z-score in assay [4] and in [12] were -0.934 (inactive) and -2.67, respectively.
On to `COCCCNC(=O)[C@@]1(C)c2ccccc2C(=O)N(Cc2cc(F)cc(C(F)(F)F)c2)[C@H]1c1ccc(CO)cc1`, for which the composite z-score is 0.938 in assay [1]; 0.612 in [2]; 0.862 in assay [3]; 0.22 in assay [5]; -0.611 in assay [6]; -1.79 in assay [7]. In addition, the composite z-score in assay [8] was -1.69; in assay [9] it was -2.23; in assay [10] it was -0.39; in assay [11], -0.762; in assay [13], -1.88; in [14] it was -0.416. Besides, the composite z-score in assay [15] is 0.49; in assay [16] it was -0.178; in assay [17] it was -0.0769; in [18], -0.144; in assay [19] it was 0.0999; in assay [20], -1.97. Besides, the z-score in [4] was -0.112 (inactive); in assay [12], 0.67.
